Bioassay records: PubChem BioAssay, National Center for Advancing Translational Sciences (NCATS)
Cycloheximide cs: affects cycloheximide protein synthesis inhibition readout, counter-screen | cell reporter, cycloheximide protein synthesis inhibition counterscreen | max response, % | 300,000 compounds, 12% hits | AID 2314; in the data active means max response mostly above about 13%, no sharp cut-off; inactive means mostly below about 14%; further: read at 38.3 µM for the half of the compounds with a filed dose
AmpC no deterg: blocks E. coli AmpC beta-lactamase in detergent-free assay. AID 485341. Potency, µM (top dose mostly 57.1 µM), actives largely listed as inhibitors. P00811. AmpC nitrocefin hydrolysis, absorbance 480 nm, 0.0001% Triton. 330,000 compounds, 0.52% hits; further: nearly all actives have a fitted effect of over 20% in size
Target sequence (P00811 whole entry, looked up): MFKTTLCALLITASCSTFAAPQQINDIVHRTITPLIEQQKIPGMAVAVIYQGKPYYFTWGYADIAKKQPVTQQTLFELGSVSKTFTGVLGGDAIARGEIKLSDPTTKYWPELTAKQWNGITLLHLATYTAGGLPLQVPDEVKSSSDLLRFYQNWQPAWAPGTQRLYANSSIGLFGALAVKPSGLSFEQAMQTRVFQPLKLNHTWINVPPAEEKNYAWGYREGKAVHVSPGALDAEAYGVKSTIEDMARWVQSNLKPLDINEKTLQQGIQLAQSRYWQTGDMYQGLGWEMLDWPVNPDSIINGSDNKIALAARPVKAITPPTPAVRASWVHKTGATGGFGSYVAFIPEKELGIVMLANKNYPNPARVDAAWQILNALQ
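AmpC (5.3 nM in the dispensed reagent) in 20 mM phosphate pH 7.0 with 0.01% (detergent screen) or 0.0001% Triton X-100 was preincubated with compounds for 15 min at room temperature. Nitrocefin was then added from an 800 uM solution, and hydrolysis was followed at 480 nm.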
Shiga toxin inh: Shiga toxin inhibition | 290,000 compounds, 9.2% hits | inhibition, % at 38.7 µM | AID 2315 | Vero cells, Shiga toxin protein synthesis inhibition reporter; in the data active means inhibition mostly above about 28%, no sharp cut-off; inactive means mostly below about 43%
NS1 function inh: inhibitors of influenza NS1 protein function; AID 2326; 270,000 compounds, 0.4% hits; Potency, µM (top dose mostly 46.1 µM); calls by dose curve; further: actives are rising curves; nearly all actives have a fitted effect of over 50% in size
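In this qHTS, NS1 from influenza A is expressed in budding yeast, where it slows growth. Cells are switched from glucose to 2% galactose medium (pH 6.0, -URA), treated with compound, and growth recovery is read at OD600.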
AmpC inh detg: inhibitors of E. coli AmpC beta-lactamase with detergent | P00811 | AmpC hydrolysis of nitrocefin, absorbance 480 nm, 0.01% Triton | Potency, µM (titrated, usually from 114 µM), actives largely listed as inhibitors | 370,000 compounds, 0.041% hits | AID 485294; further: nearly all actives have a fitted effect of over 25% in size
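AmpC (5.3 nM in the dispensed reagent) in 20 mM phosphate pH 7.0 with 0.01% (detergent screen) or 0.0001% Triton X-100 was preincubated with compounds for 15 min at room temperature. Nitrocefin was then added from an 800 uM solution, and hydrolysis was followed at 480 nm.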
Numbers stand for hits; 0 = inactive; ? = inconclusive; - = no result shown; + = active, no number; [ ] = remark or other dose. This excerpt belongs to a sample that is enriched for hits. Unless noted, the call rests on the fitted dose curve; in most records, active means well fitted curve in the direction sought with a large enough effect; inconclusive means small, poorly fitted or top-dose-only effect, or another doubt; inactive means no such curve, though single readings can be large; an effect the other way counts as inactive or inconclusive.

SMILES	Cycloheximide cs	AmpC no deterg	Shiga toxin inh	NS1 function inh	AmpC inh detg
Cc1cc(F)ccc1NCC(=O)Nc1ccccc1Br	26	0	116	0	0
O=C(CN1C(=O)c2cccc3cccc1c23)Nc1cccc(F)c1	-	-	-	-	0
COc1cc(OC)cc(C(=O)O/N=C(\N)c2ccncc2)c1	0	0	0	0	?
CC(=O)Nc1ccc(NC(=O)c2cc(-c3ccc(C)c(C)c3O)n[nH]2)cc1	29	0	0	0	0
O=C(N/N=C\c1cccnc1)c1ccccc1O	23	0	33	0	0
CC(=O)c1sc(NCc2ccccc2)nc1C	31.1	0	0	0	0
COc1ccccc1CNC(=O)CCNS(=O)(=O)c1ccc2c(c1)CCCC(=O)N2	-	-	-	-	0
CCOc1cccc(C(=O)NNC(=O)C2C3C=CC(C3)C2C(=O)O)c1 (stereo unspecified)	20	0	0	0	0
N#Cc1ccccc1NS(=O)(=O)c1cc2c3c(c1)CCC(=O)N3CCC2	-	0	-	-	0
Brc1ccc2nc(-c3c[nH]c4ccccc34)cn2c1	30.6	0	64.1	-	?
Cc1ccc(Nc2nc(C3CC3)cs2)cc1	33	0	52	0	0
CCOc1ccc(S(=O)(=O)N(C(=O)c2ccncc2)c2ccc3oc(C)c(C(=O)OC)c3c2)cc1	-	-	-	-	0
Cc1cc(S(=O)(=O)C(CNC(=O)COc2ccc(Cl)cc2)c2cccs2)ccc1F (stereo unspecified)	-	-	-	-	0
CCOc1ccccc1NC(=O)C(OC(=O)c1ccc(NC(=O)CC#N)cc1)c1ccccc1 (stereo unspecified)	-	7.9µM	-	-	0
Cc1cc(C(=O)COC(=O)c2ccc3c(c2)NC(=O)CS3)c(C)n1CC1CCCO1 (stereo unspecified)	38	0	56	0	0
CC(C)CCNC(=O)C1CCN(S(=O)(=O)c2cccc3nsnc23)CC1	-	-	-	-	0
N#CCc1ccc(NC(=O)Nc2cccc(Cl)c2)cc1	32.0	0	0	0	0
Oc1ccc2c(c1)oc1cc(O)ccc12	45	0	63	0	?
CCCCOc1ccc(CNC(=O)c2cnc3sc(N4CCCC4)nn3c2=O)cc1	-	-	-	-	0
Cc1ccc(-c2cc(C(=O)NCCCN3CCOCC3)c3ccccc3n2)cc1C	0	0	46.5	0	0
C/C(CC(=O)Nc1ccc(Cl)cn1)=N\NC(=O)Cc1cccs1	13	0	0	0	0
CSc1ccc(/C=N/N2CCN(Cc3ccccc3)CC2)cc1	30	0	49	0	0
CCN(CC)S(=O)(=O)c1ccc2c(c1)c(=O)c(C(=O)NCc1ccc(Cl)cc1)cn2C	-	-	-	-	0
CN(C)C(=O)Oc1ccc(Cl)c2ccccc12	0	0	0	0	?
Cc1c(CC(=O)NC(C)C)c(=O)oc2cc3c(cc12)CCC(C)(C)O3	35	0	54	0	0
SMILES	Cycloheximide cs	AmpC no deterg	Shiga toxin inh	NS1 function inh	AmpC inh detg
O=C(C1CCC(C(=O)N2CCc3ccccc32)CC1)N1CCc2ccccc21 (stereo unspecified)	0	0	0	0	0
COc1cccc(Oc2ccc(C(F)(F)F)cc2NC(=O)c2cccc(F)c2)c1	0	0	0	0	0
Cc1ccc(S(=O)(=O)N2CCCC2C(=O)Nc2nc3ccccc3s2)cc1 (stereo unspecified)	14.4	0	0	0	0
Cc1cc(N)n2ncc(-c3ccccc3)c2n1	58	0	72	0	0
COc1ccc(-c2nnc3cccc(Cl)n23)c(OC)c1	10	0	43	0	0
CCCCn1nc(C(=O)NNC(=O)c2ccncc2)c2ccccc2c1=O	40	0	20	0	0
Nc1nc2ccccc2nc1N	14	0	28	0	0
O=C(Nc1nc2c(s1)CCCC2)c1ccc(N2C(=O)CCC2=O)cc1	38	0	72	0	0
COc1ccc(NC(=O)CCc2nnc3n(C)c(=O)c4sccc4n23)cc1	-	-	-	-	0
CC(C)C(=O)NC(=S)Nc1ccccc1N1CCN(C(=O)c2ccc(Cl)cc2)CC1	32	0	0	0	0
O=C(O)c1ccc(N2C(=O)c3cccnc3C2=O)cc1	19	0[11.4 µM]	0	-	?
CC(C)CNC(=O)c1cc(-c2ccco2)on1	35	0	+	0	0
O=C(N/N=C/c1c(O)n(Cc2ccccc2)c(=O)[nH]c1=O)c1ccncc1	0	0	0	0	0
CN1CCN(C(=O)CCc2nc3ccccc3n2-c2ccccc2)CC1	0	0	0	0	0
CN(C)CCNC(=O)c1ccc(Cl)s1	0	0	0	0	0
Nc1nc(CSc2ccc(Cl)cc2)nc(N2CCCCC2)n1	0	0	0	0	0
CCc1nnc2c(Nc3ccc(N(CC)CC)cc3C)nc3ccccc3n12	-	-	-	-	0
CCc1ccc(Nc2ncc3c(n2)CC(C)CC3=O)cc1 (stereo unspecified)	47	0	96	0	0
c1ccc(C(NCc2cccnc2)(c2ccccc2)c2ccccc2)cc1	0	-	0	-	-
O=C(NCCc1ccccc1)c1n[nH]c(=O)c2ccccc12	27	0	0	0	0
CCCn1nnc(NC(=O)c2ccc3c(c2)OCO3)n1	54	0	89	0	0
COc1ccc(C(CNC(=O)c2oc3ccc(OC)cc3c2C)N2CCCC2)cc1 (stereo unspecified)	-	0	-	-	?
CC(C)(C)NC(=O)C(c1ccc(F)cc1)N(C(=O)CCC(=O)Nc1ccccn1)C1CCCC1 (stereo unspecified)	0	0	0	0	0
O=C(Nc1nc2ccccc2[nH]1)c1ccccc1	17	0	0	0	0
COc1cccc(-c2noc(C3CCCN(C(=O)c4ccccc4OC)C3)n2)c1 (stereo unspecified)	52	0	48	0	0
SMILES	Cycloheximide cs	AmpC no deterg	Shiga toxin inh	NS1 function inh	AmpC inh detg
O=C(CNC(=O)c1cccs1)N/N=C/c1ccc(O)cc1O	0	0	0	-	0
C1=Cc2ccccc2Nc2ccccc21	0	0	0	0	0
Nc1c(-c2nc(-c3ccncc3)no2)nnn1CC(=O)Nc1ccccc1	-	-	-	-	0
COc1ccc(C)cc1NC(=O)Cc1c(C(=O)O)c(C)cn1C	-	-	-	-	0
Cc1nc(SCc2ccc(C#N)cc2)n[nH]1	17.7	0	-	0	?
COc1ccc(Cn2c(CO)cnc2SCc2ccc(F)cc2)cc1	-	-	-	-	0
CCCCC1C2C(=O)N(c3ccc(C)cc3)C(=O)C2ON1c1ccccc1 (stereo unspecified)	35	0	104	0	0
CN(C)CCCN(C(=O)c1cc(-c2cccs2)nc2ccccc12)c1nc2ccc(F)cc2s1	0	0	0	0	0
CCOC(=O)CSc1nc(-c2ccccc2)nc2ccc(C)cc12	0	0	0	0	0
CN1C(=O)N(C)C(=O)C2(Cc3cc(N)ccc3N3CCN(c4ccccc4F)CC32)C1=O (stereo unspecified)	0	0	0	0	0
CCOc1ccc(NC(=O)Nc2cc(C(C)C)ccc2C)cc1	0	0	0	0	0
C/C(CC(=O)Nc1ccc(Cl)c(C(F)(F)F)c1)=N\NC(=O)c1cc2ccccc2cc1O	13	10µM	0	0	0
COC(=O)CCC(=O)COc1ccc(OC)cc1C#N	22.9	0	0	0	?
CCOC(CNC(=O)c1ccc2c(c1)ncn2-c1ccc(F)c(F)c1)OCC	0	0	0	-	0
